Source: PubChem (several laboratories)
Sampled rows, rich in hits. Any-hit rate of the full collection: about 1.9%.
PG9 binder: small molecules binding HIV-1 gp120 antibody PG9. inhibition, % at 6.7 µM. 0.43% of 360,000 active. TR-FRET gp120-PG9 antibody binding; in the data active = inhibition above about 8.5%
NCF1 inh: inhibitors of human p47phox binding. P14598. p47phox/p22phox peptide binding, fluorescence polarization, 2 h. inhibition, % at 24.7 µM. 0.53% of 220,000 active. AID 1274;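 active = inhibition above about 30%, limit read from the data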;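 also: 0% = p47phox with labelled peptide and 100% = labelled peptide alone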
NR1D1 modulator: modulates human Rev-erb alpha binding to DNA; P20393; Rev-erbα–FITC-DNA binding, fluorescence polarization, 90 min; activity, % at 10 µM; 0.79% of 370,000 active;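 active = activity above about 14%, limit read from the data; passing the limit was not always enough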;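 also: 0% = DMSO wells with 35 nM protein and 100% = DMSO wells with 750 nM protein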
Target sequence (P20393 whole entry, looked up): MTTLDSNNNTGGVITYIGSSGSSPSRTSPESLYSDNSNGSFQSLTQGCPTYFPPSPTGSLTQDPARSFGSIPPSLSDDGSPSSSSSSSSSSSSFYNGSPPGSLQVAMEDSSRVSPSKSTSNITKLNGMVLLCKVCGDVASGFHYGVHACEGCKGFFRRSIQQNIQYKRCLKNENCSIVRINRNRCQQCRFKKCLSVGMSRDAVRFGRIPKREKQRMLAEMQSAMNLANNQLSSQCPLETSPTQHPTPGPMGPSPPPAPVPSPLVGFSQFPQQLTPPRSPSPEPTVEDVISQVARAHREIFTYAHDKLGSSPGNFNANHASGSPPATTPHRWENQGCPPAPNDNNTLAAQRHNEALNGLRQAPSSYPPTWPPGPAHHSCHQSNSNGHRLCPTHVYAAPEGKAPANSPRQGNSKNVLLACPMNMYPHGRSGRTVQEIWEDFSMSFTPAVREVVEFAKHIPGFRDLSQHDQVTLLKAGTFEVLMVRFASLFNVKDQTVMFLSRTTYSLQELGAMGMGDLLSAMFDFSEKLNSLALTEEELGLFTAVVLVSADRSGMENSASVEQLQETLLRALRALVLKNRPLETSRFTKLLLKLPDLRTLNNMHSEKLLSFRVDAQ
ZTA DNA inh: counter-screen for EBNA-1 inhibitors: inhibitors of Epstein-Barr virus ZTA | inhibition, % at 11 µM | P03206 | ZTA-DNA binding, fluorescence polarization | 0.15% of 320,000 active; in the data active = inhibition above about 33%
EBNA-1 inhibitor: blocks EBNA-1 binding to DNA; EBNA-1 DNA binding, fluorescence polarization; inhibition, % at 14.8 µM; 0.34% of 300,000 active; in the data active = inhibition above about 28%
aDG glyco act: increases alpha dystroglycan glycosylation | Pro5-aDG cells, alpha-DG glycosylation AlphaScreen (IIH6); 0% Pro5, 100% B10-LARGE cell signal | activation, % at 10 µM | 0.22% of 360,000 active | AID 624168;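 active = activation of at least 8% versus controls, or a plate z-score of at least 8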;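 also: Pro5 are CHO cells carrying HIG-tagged alpha-DG that lacks glycosylation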
An asterisk follows results filed as active; x = not tested or not shown; + = active, no number.

SMILES	PG9 binder	NCF1 inh	NR1D1 modulator	ZTA DNA inh	EBNA-1 inhibitor	aDG glyco act
COC(=O)[C@]12C[C@H](CC(=O)NCc3ccc(C)o3)C(=O)N(Cc3cccc4ccccc34)C1=C[C@H](C(C)C)O[C@@H]2C1CC1	x	x	6.1	x	x	x
OC(c1ccccn1)c1c[nH]c2ccccc12 (stereo not given)	-2.4	35.2*	-5.3	6.3	-3.5	-0.1
COc1cc(NS(=O)(=O)c2ccc(C)cc2)ccc1-n1cnnn1	-0.2	52.6*	-8.4	7.6	1.9	0.1
Cc1ccc(CN[C@@H]2CC[C@@]34CCCN3C(=O)CCC[C@H]4C2)cc1	x	x	0.7	x	x	x
Cn1c(=S)c2[nH]c(SCCN3CCCC3)nc2n(C)c1=O	2.2	44.5*	-3.8	9.2	7.2	-0.1
COC(=O)[C@H](CC(C)C)N(Cc1cn(Cc2ccc(C)cc2)nn1)S(=O)(=O)c1ccccc1Br	x	x	-6.0	x	x	x
CCCN1C(=O)/C(=C\C=C2/Sc3ccccc3N2CC)SC1=S	x	76.8*	x	x	x	x
CCOC(=O)c1cnc2ccc(C)cc2c1NCCO	0.7	42.9*	2.9	9.2	9.4	0.1
Cc1c[nH]c2cccc(-c3ccc(OCc4ccccc4)cc3)c12	x	x	9.2	x	x	x
Cc1ccc(C=Nc2ccc(N(C)C)cc2)o1	-49.6	-7.4	-2.3	+	+	-0.1
O=C(Nc1nnc(-c2ccccc2F)s1)c1cccnc1	-0.6	73.0*	-0.9	4.9	18.0	-0.2
CN(C)c1ccnc2c[cH-]cc12.[Fe].c1ccc(-[c-]2[c-](-c3ccccc3)[c-](-c3ccccc3)[c-](-c3ccccc3)[c-]2-c2ccccc2)cc1 (stereo not given)	-0.6	89.7*	-5.3	9.0	6.3	-1.0
O=C(Nc1cccc(S(=O)(=O)Nc2ccc(Cl)cc2)c1)c1ccc(Cl)nc1	1.6	-23.9	7.0	-5.8	-3.2	5.0
COc1cc(/C=N/NC(=O)c2ccc(CN3c4cccc5cccc(c45)S3(=O)=O)cc2)cc(OC)c1O	-2.2	36.3*	-2.6	x	x	0.1
Fc1cccc(CNC(=S)OC2CCC23CCC(c2ccccc2)CC3)c1 (stereo not given)	x	x	2.4	x	x	x
O=C1Nc2ccc(F)cc2C12Nc1ccccc1-c1nnc(SCc3ccccc3Cl)nc1O2 (stereo not given)	2.7	39.5*	5.0	6.2	2.6	0.1
O=C(CSc1nnc(-c2cccs2)o1)Nc1cccc2ccccc12	x	x	-3.7	x	x	x
CCN1CCN(Cc2ccc(NC(=O)c3ccc(C)c(NC(=O)c4c[nH]c5cc(C(F)(F)F)ccc5c4=O)c3)cc2C(F)(F)F)CC1	-2.2	73.1*	0.9	2.9	-9.8	0.0
COc1ccc(-c2c(C#Cc3ccsc3)c3cc(-c4ccc5[nH]ccc5c4)ccc3n2C)cc1	-1.0	x	4.3	12.1	x	0.6
C=CCN(Cc1ccccc1)C(C#CC(=C)C)Cc1ccccc1 (stereo not given)	x	x	0.6	x	x	x
COc1ccc2c(C)cc(SCC(=O)Nc3nsc(-c4ccc(C)cc4)n3)nc2c1	-0.1	-3.0	4.5	17.3	3.3	-0.1
Cc1ccc(C23CC4CC(CC(CN)(C4)C2)C3)cc1	-0.2	-3.5	-3.5	x	x	9.5*
CC(C)(C)OC(=O)NCCCCCc1cn([C@@H](CO)C(=O)NCCCCCCCCCCC(=O)N2CCN(C(=O)OC(C)(C)C)CC2)nn1	1.7	x	-0.5	2.4	16.1	5.8*
COc1ccc(C(=O)N2CC3(C)CC2CC(C)(C)C3)cc1 (stereo not given)	-0.7	56.2*	-1.9	-5.0	-2.9	0.0
COC(=O)[C@]12C[C@H](CC(=O)N3CCN(C(=O)c4ccco4)CC3)C(=O)N(Cc3cccc4ccccc34)C1=C[C@H](COCc1ccccc1)O[C@@H]2C	x	x	-5.3	x	x	x
COc1ccc(NC(=O)c2cc(-c3cc(Cl)ccc3OC)n[nH]2)cc1OC	0.2	x	8.0	x	x	-0.1
NCCCC[C@H](N)C(=O)O	x	x	-0.8	x	x	x
CNS(=O)(=O)c1cccc(C(=O)OCC(=O)N2CCc3ccccc3C2)c1	-2.5	30.1*	-5.7	-0.6	-2.7	0.1
Cc1ccc2[nH]c(C(=O)O)c(NC(=O)[C@@H]3C[C@@H]3c3ccccc3)c2c1	-0.8	112.9*	-0.8	8.7	-4.8	-0.2
Cc1occc1C(=O)NNC(=O)NC12CC3CC(CC(C3)C1)C2	-1.5	35.6*	5.0	-7.4	-6.2	0.1
